In ChEMBL document CHEMBL1157539, “Thousands of chemical starting points for antimalarial lead identification” (Nature, 2010) one finds Inhibition data, which are given here for 27 compounds.

Assay type in all cases: functional
The test system of test [1] is Plasmodium falciparum. The experiment in a line: GSK_TCMDC: Inhibition of Plasmodium falciparum 3D7 in whole red blood cells, using parasite LDH activity as an index of growth. Test compounds present at 2uM.
The test system of test [2] is Plasmodium falciparum. Description: GSK_TCMDC: Inhibition of Plasmodium falciparum Dd2 in whole red blood cells, using parasite LDH activity as an index of growth. Test compounds present at 2uM.
Another test concerns HepG2. The experiment in a line: GSK_TCMDC: Percent inhibition of human HepG2 cell line. Test compounds present at 10uM.

A word on the Inhibition: it is the share of the control response that was lost under treatment. Low readings indicate a response near the control, high ones a response far below the control.

Take `O=C(Nc1cccc(-c2nn3ccccc3c2-c2ccnc(Nc3ccc(C(=O)N4CCOCC4)cc3)n2)c1)c1c(F)cccc1F`: the values for the Inhibition with Plasmodium falciparum [1], in the test with Plasmodium falciparum [2] and in the test with HepG2 were 99%, 97% and 72%, respectively.
As to `CC1(C)N=C(N)N=C(N)N1c1ccc2ccccc2c1.Cl`, the Inhibition in the test on Plasmodium falciparum [1] is recorded as 95%; in the test on Plasmodium falciparum [2], 0%; in the test with HepG2, 48%.
The like results for `O=C(Nc1cccc(-c2cccc(CN3CCCC3)c2)c1)c1ccc(Cl)cc1.O=C(O)C(F)(F)F` were, in that order, 93%, 32% and 50%.
The like results for `Cc1ccc(-c2ccn(Cc3ccc(OCc4ccccc4)cc3)n2)cn1.Cc1ccc(-c2ccnn2Cc2ccc(OCc3ccccc3)cc2)cn1` were, in that order, 93%, 92% and 1%.
With `CC(NC(=O)c1ccc(O)c(-c2ccc(Cl)c(Cl)c2)c1)C(=O)NCCN1CCCCC1` (stereo unspecified), the figures for the Inhibition with Plasmodium falciparum [1], with Plasmodium falciparum [2] and in the test on HepG2 were 97%, 3% and 0%, respectively.
The like results for `O=C(Nc1ccc(OC2CCN(Cc3ccsc3)C2)c(Cl)c1)c1ccc(F)cc1.O=C(O)C(F)(F)F` (stereo unspecified) were, in that order, 89%, 73% and 0%.
The corresponding values for `CN(C)C(=O)CN1CCN(c2ncnc(N3CCc4c([nH]c5ccccc45)[C@@H]3c3ccc4c(c3)CCO4)n2)CC1` are 99%, 98% and 12%.
The like results for `Cc1ccc(C)c(CN2CCC(CNC(=O)c3cc4ccc5cccnc5c4[nH]3)CC2)c1` were, in that order, 95%, 10% and 25%.
In the case of `CC(C)(C)c1ccc(NC(=O)Nc2ccc(Cn3ncc(N4CCCNCC4)c(Cl)c3=O)cc2)cc1.O=C(O)C(F)(F)F`, the Inhibition worked out at 95% in the test with Plasmodium falciparum [1], 33% in the test with Plasmodium falciparum [2] and 0% in the test on HepG2.
With `O=C(O)C(F)(F)F.O=S(=O)(NCCN1CCCC1)c1ccc(-c2ccc(CNC3Cc4ccccc4C3)cc2)cc1F`, the Inhibition in the test on Plasmodium falciparum [1] is 100%; with Plasmodium falciparum [2], 75%; with HepG2 it was 33%.
Regarding `Cc1cccc2nc(-c3cccc(-c4ccc(NC(=O)COC(C)C)cc4)c3)[nH]c12`, the Inhibition with Plasmodium falciparum [1] is 82%; with Plasmodium falciparum [2], 11%; with HepG2 it was 0%.
The like results for `COc1ccc2nccc([C@@H](O)CN3CCC(NCCOc4cccc(C(F)(F)F)c4Cl)CC3)c2c1.O=C(O)C(=O)O` were, in that order, 100%, 98% and 13%.
The like results for `COc1ccc2nccc(N3CCCN(CCNS(=O)(=O)c4ccc5c(c4)NC(=O)CS5)CC3)c2n1.Cl` were, in that order, 97%, 15% and 0%.
The corresponding values for `COc1cc2ncnc(Nc3ccc(OCc4ccccc4Br)c(OC)c3)c2cc1OC.Cl` are 100%, 62% and 11%.
Regarding `Cc1[nH]c(C)c(-c2ccc(-c3ccccc3)nc2)c(=O)c1Br`, the Inhibition came to 96% with Plasmodium falciparum [1], 95% in the test on Plasmodium falciparum [2] and 0% in the test with HepG2.
The corresponding values for `COc1ccccc1CNC(=O)c1cc(Br)cc(N2CCN(c3ccncc3)CC2)c1.O=C(O)C(F)(F)F` are 95%, 76% and 43%.
Consider `Cc1cccc2nc(-c3ccc(-c4ccc(CN5CCCCC5CO)cc4)cc3)[nH]c12.O=C(O)C(F)(F)F` (stereo unspecified), for which the results for the Inhibition with Plasmodium falciparum [1], in the test with Plasmodium falciparum [2] and with HepG2 were 100%, 76% and 32%, respectively.
The like results for `CN(c1ncc(-c2cccc(CNCc3ccccc3O)c2)cn1)C1CCCCC1` were, in that order, 95%, 71% and 12%.
For the compound `COc1ccc2nccc([C@@H](O)CN3CCC(NC(=O)/C=C/c4cc(F)cc(Br)c4)CC3)c2c1`, the figures for the Inhibition with Plasmodium falciparum [1], in the test with Plasmodium falciparum [2] and in the test with HepG2 were 95%, 50% and 24%, respectively.
The like results for `CN1CCN(Cc2ccc(-c3ccc4c(Nc5cc(O)c(F)cc5Cl)ccnc4c3)o2)CC1` were, in that order, 100%, 99% and 27%.
The like results for `CS(=O)(=O)c1cccc(-c2cnc3[nH]cc(-c4ccc(C(=O)O)cc4)c3c2)c1` were, in that order, 99%, 100% and 6%.
The like results for `CCOc1ccc(N2C(N)=NC(N)=NC2(C)C)cc1.Cl` were, in that order, 95%, 0% and 10%.
As for `CCCCCCNC(=O)C(N)CCCC(N)C(=O)NCCCCCC.Cc1ccc(S(=O)(=O)O)cc1` (stereo unspecified), the results for the Inhibition with Plasmodium falciparum [1], in the test with Plasmodium falciparum [2] and with HepG2 were 99%, 0% and 0%, respectively.
Consider `OC[C@H](Nc1nc(C(Oc2ccccc2)c2ccccc2)nc2[nH]ncc12)c1ccccc1` (stereo partly specified), for which the Inhibition in the test on Plasmodium falciparum [1] worked out at 98%; in the test with Plasmodium falciparum [2], 45%; in the test on HepG2 it was 0%.
The corresponding values for `N#Cc1ccc(N2C[C@@H](OCc3ccccc3)C[C@H]2C(=O)NCCC(c2ccccc2)c2ccccc2)c2ccccc12` are 93%, 96% and 11%.
The corresponding values for `CC(Cc1ccc(C(=O)OC(c2ccccc2)c2ccccc2)cc1)NCC(O)c1ccccc1.Cl` (stereo unspecified) are 100%, 98% and 83%.
The like results for `NC(=O)c1cccc(CNCc2ccc(-c3cccc(-c4nc5ccccc5[nH]4)c3)cc2)c1.O=C(O)C(F)(F)F` were, in that order, 100%, 94% and 29%.
